Experiments:
Test in all cases: log2 ratio of Biotin-Ahx-Ub-VS probe labelling (fragment/DMSO); higher = less target engagement (more negative = stronger competition), active = hit call of the paper (q ≤ 0.05, log2 ratio ≤ -1)
Conditions in all cases: compound concentration: 200 uM; treatment time: 3 h
ALG13 = biological target: T1, ALG13 (UniProt Q9NP73)
T1 sequence (whole entry): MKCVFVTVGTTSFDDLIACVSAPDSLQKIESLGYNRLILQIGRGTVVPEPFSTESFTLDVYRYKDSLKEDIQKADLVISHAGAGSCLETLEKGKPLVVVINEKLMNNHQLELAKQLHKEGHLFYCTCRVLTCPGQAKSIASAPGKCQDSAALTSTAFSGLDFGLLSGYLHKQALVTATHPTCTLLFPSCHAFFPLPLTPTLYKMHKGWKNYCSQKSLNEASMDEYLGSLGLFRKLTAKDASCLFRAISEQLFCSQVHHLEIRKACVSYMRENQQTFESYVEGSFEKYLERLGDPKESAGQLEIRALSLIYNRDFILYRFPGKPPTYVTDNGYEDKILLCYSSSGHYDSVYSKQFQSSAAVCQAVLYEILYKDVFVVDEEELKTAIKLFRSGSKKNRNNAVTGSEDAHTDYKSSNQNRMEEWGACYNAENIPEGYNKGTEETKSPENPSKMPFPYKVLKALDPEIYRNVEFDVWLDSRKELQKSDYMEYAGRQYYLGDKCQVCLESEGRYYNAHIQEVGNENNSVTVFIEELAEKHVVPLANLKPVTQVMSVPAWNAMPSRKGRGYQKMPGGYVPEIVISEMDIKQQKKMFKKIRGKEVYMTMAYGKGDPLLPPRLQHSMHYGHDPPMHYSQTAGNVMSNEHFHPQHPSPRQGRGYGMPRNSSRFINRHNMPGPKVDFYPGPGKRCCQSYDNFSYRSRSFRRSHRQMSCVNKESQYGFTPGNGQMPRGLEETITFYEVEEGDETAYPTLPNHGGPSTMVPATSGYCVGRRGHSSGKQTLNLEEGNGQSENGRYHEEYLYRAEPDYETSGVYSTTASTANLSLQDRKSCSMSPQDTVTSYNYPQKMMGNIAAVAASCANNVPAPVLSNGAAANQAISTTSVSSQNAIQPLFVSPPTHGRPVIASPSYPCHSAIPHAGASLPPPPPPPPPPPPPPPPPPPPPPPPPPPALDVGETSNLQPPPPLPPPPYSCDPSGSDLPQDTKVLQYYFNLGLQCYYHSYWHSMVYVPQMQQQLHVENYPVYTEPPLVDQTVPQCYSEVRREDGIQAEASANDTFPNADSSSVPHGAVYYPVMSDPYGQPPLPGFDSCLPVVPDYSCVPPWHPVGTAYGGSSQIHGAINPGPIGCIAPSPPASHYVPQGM
Outline: (§1)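 The table lists average log2 ratios of fragment over vehicle, from an unpaired t-test on global-median-normalised Spectronaut label-free quantities. Proteins with ≥2 unique peptides were used. Samples were HEK293T lysate (495 µg) treated in triplicate with fragment at 200 µM or vehicle for 3 h, then with Biotin-Ahx-Ub-VS (0.5 µM final) for 1 h, with labelled DUBs NeutrAvidin-enriched and run by diaPASEF LC-MS/MS.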

ATXN3 = ATXN3 (UniProt P54252)
Sequence of ATXN3 (P54252 whole entry): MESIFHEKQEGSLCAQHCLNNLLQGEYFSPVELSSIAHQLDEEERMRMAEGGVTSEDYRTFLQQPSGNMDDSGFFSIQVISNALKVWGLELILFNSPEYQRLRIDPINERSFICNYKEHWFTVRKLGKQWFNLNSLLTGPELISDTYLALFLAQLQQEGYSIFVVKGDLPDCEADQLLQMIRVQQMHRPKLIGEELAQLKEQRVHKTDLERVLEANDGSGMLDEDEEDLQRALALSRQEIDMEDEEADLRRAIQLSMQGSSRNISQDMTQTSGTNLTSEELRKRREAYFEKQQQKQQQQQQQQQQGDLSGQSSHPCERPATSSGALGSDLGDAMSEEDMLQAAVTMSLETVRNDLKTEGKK
Outline: as §1

BAP1 = biological target: T2, BAP1 (UniProt Q92560)
T2 sequence (whole entry): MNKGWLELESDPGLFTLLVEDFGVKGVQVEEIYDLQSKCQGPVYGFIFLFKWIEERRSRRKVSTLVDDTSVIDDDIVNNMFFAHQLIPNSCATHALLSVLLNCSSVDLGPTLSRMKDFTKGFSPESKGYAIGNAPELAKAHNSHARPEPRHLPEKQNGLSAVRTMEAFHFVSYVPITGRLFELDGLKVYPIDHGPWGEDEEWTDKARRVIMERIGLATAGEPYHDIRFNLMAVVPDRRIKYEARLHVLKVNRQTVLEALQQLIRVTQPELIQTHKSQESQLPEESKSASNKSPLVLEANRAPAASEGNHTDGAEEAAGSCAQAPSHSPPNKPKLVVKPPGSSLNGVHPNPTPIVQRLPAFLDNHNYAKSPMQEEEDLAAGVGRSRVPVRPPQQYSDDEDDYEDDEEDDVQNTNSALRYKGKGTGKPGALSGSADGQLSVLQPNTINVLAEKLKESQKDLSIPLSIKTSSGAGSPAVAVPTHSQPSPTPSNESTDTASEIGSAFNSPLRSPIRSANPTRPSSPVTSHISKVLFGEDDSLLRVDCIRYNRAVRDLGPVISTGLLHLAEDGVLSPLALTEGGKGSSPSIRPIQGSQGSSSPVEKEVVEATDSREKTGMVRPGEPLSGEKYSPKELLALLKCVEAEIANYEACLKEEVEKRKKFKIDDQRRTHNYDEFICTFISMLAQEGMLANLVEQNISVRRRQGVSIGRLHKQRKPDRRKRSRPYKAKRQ
Outline: as §1

EIF3F = EIF3F (UniProt O00303)
Sequence of EIF3F (O00303 whole entry): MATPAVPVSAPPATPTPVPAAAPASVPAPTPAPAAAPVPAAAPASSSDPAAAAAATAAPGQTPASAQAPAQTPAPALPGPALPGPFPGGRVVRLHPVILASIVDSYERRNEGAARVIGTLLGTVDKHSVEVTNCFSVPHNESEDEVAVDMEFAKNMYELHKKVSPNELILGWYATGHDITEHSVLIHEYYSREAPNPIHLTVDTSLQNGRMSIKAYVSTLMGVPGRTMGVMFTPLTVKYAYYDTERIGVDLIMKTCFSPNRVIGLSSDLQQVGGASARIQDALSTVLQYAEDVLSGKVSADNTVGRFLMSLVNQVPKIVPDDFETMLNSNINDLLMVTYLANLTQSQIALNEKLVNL
Outline: as §1

EIF3H = EIF3H (UniProt O15372)
Sequence of EIF3H (O15372 whole entry): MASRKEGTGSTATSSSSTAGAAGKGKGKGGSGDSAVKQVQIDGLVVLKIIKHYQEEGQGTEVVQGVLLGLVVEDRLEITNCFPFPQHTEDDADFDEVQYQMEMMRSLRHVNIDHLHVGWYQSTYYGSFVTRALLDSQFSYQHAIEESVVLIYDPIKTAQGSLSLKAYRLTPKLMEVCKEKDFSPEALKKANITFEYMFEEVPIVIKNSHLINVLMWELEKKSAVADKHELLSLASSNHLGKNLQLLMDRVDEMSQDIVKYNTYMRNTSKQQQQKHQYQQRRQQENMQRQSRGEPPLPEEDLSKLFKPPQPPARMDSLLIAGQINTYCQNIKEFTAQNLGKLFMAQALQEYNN
Outline: as §1

FAM105A = biological target: T3, FAM105A (UniProt Q9NUU6)
T3 sequence (whole entry): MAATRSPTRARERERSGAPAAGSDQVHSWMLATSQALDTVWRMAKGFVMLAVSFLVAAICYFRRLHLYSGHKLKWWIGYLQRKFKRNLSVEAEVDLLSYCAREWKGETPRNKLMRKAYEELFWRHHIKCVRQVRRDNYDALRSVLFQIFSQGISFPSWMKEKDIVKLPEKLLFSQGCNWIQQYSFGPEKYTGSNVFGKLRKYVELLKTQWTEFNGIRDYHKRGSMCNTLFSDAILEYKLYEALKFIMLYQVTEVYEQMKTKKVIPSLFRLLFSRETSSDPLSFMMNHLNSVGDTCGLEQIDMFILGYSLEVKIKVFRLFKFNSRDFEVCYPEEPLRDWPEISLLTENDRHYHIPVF
Outline: as §1

OTUB1 = OTUB1 (UniProt Q96FW1)
Sequence of OTUB1 (Q96FW1 whole entry): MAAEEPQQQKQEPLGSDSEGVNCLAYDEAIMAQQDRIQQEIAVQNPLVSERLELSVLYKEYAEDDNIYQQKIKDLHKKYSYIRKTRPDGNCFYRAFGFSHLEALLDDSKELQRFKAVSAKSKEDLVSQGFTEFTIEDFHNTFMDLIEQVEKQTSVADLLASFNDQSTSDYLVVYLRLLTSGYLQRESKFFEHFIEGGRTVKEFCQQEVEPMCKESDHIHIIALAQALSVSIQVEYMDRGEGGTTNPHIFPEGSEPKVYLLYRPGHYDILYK
Outline: as §1

OTUD4 = biological target: T4, OTUD4 (UniProt Q01804)
T4 sequence (whole entry): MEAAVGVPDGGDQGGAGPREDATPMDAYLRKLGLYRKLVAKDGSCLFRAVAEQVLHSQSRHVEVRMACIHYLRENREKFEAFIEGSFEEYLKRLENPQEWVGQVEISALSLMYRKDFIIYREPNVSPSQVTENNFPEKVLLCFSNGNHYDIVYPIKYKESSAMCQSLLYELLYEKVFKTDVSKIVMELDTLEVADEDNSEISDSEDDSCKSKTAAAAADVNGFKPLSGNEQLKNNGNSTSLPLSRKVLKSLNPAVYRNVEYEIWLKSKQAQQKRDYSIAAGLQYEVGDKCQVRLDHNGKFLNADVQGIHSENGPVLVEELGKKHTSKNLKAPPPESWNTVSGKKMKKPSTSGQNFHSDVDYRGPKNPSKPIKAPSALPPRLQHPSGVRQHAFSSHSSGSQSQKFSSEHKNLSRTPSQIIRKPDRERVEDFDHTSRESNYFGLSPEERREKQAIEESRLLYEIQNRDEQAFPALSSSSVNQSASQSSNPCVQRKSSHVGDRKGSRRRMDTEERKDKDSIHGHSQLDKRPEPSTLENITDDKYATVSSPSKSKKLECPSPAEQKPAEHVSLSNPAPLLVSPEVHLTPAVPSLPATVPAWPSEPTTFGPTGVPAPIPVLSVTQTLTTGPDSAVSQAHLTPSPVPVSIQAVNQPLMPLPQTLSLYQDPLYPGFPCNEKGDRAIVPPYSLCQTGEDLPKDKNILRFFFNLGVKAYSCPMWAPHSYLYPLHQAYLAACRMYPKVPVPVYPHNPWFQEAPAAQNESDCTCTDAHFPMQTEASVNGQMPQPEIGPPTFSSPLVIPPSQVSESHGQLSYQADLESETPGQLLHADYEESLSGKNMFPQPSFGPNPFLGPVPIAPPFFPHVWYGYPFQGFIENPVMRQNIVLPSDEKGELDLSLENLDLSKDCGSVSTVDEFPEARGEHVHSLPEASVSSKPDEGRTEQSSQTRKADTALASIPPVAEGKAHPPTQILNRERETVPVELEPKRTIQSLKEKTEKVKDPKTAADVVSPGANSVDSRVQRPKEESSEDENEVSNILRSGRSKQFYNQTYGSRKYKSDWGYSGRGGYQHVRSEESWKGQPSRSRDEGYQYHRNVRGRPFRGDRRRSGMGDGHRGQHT
Outline: as §1

OTUD5 = biological target: T5, OTUD5 (UniProt Q96G74)
T5 sequence (whole entry): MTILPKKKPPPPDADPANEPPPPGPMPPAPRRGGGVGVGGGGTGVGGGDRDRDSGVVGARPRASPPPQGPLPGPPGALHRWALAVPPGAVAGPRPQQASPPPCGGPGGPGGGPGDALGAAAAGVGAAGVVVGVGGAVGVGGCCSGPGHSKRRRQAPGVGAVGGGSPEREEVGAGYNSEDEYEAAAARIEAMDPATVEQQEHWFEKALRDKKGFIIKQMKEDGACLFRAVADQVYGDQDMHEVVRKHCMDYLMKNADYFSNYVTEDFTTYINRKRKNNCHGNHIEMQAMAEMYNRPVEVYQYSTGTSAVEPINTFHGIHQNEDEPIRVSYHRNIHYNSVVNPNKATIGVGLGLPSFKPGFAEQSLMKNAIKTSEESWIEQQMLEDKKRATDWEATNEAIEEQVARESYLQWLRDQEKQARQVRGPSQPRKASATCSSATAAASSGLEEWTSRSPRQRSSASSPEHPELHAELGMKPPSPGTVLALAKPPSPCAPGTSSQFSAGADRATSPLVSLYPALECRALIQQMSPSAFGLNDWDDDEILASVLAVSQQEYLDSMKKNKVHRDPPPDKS
Outline: as §1

Measured: log2 ratio of Biotin-Ahx-Ub-VS probe labelling

O=C(CCl)N1CCOC(c2cccc(F)c2)C1 (stereo not drawn)
active: ATXN3 -2.59 | BAP1 -1.09
inactive: ALG13 -0.261 | EIF3F -0.0524 | EIF3H 0.265 | FAM105A -0.167 | OTUB1 -0.175 | OTUD4 -0.803 | OTUD5 -0.491

O=C(CCl)N1CCc2ccccc2C(O)C1 (stereo not drawn)
inactive: ALG13 0.0799 | ATXN3 -0.585 | BAP1 -0.705 | EIF3F -0.125 | EIF3H -0.359 | FAM105A -0.413 | OTUB1 0.0821 | OTUD4 -0.69
active: OTUD5 -1.31
